# Measurements as given in PubChem BioAssay (EPA / NIEHS).
# Active and inactive are the calls of the source. How the source made its calls: active means hit-call score of the fitted dose curve at least 0.9, where 1 is the maximum; inactive means score below 0.9.
# Read-out: Cytochrome P450 (CYP1A2), CYP1A2 (gene 1544)
# Assay: LTEA_HepaRG_CYP1A2: Life Technologies and Expression Analysis (LTEA) Assay for Cytochrome P450 (CYP1A2) using HepaRG (AID 2283479);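 on AC50: TaqMan qRT-PCR transcript level normalized to ACTB GAPDH and POLR2A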
# Conditions: mRNA level, 48 h; actives raise or lower the signal
# Method: LTEA_HepaRG is a cell based, multiplexed-readout assay that uses HepaRG, a human liver cell line, with measurements taken at 48 hours after chemical dosing on a 96-well plate.LTEA_HepaRG_CYP1A2 is one of 102 assay component(s) measured in the LTEA HepaRG cell culture assay. It is a marker of NR mediated metabolism.Data from the assay component LTEA_HepaRG_CYP1A2 was analyzed into 1 endpoint. This assay endpoint, LTEA_HepaRG_CYP1A2, was analyzed with bidirectional fitting relative to DMSO as the negative control and baseline of activity. Using a type of inducible reporter, measures of mRNA induction for gain or loss-of-signal activity can be used to understand regulation of transcription factor activity. To generalize the intended target to other relatable targets, this assay endpoint is annotated to the cyp intended target family, where the subfamily is xenobiotic metabolism.
# A total of 1060 chemcials from the ToxCast library were tested in eight-point concentration-response experiments. Cell culture and cytotoxicity assays were conducted at Thermo Fisher Scientific's Custom Services facility (Madison, WI). A single lot of human HepaRG cells (Thermo Fisher Scientific, Frederick, MD) was used for the cell culture experiments. 96-well format collagen type I coated plates of human HepaRG cells were prepared using established methods. Briefly, cryopreserved HepaRG cells were thawed, plated at a density of approximately 100,000 cells/well in HepaRG Thaw, Plate, and General Purpose media (HPRG770, Thermo Fisher Scientific), and incubated for 48 hours. 0.5% DMSO was selected as vehicle control to balance the requisite need of DMSO in HepaRG cultures to maintain differentiation (for example, baseline metabolism, proportions of hepatocytes vs. cholangiocytes), while enabling further hepatic receptor pathway activation (for example, PXR and CAR) in response to chemical exposure. 48 hours after plating, the culture medium was replaced with HepaRG Serum-Free Incudtion Media. Cells were exposed to each test chemical in duplicate and maintained in CO2 incubators for another 48 hours. Chemical plates were thawed to room temperature and 200x concentrations of treatment groups were prepared. 8-point conentration-reponse curves were made with the highest exposure at 100 uM, followed by half-log dilutions, all in 0.5% DMSO. Each test plate contained variouse controls, induction positive controls (1mM phenobarbital), cytotoxicity positive controls ([…] aflatoxin B1), vehicle controls (0.5% DMSO), and total lysis controls (0.5% DMSO). Cell morphology images were taken using an Essen IncuCyte FLR automated microscope, with six 96-well plates imaged in about 24 minutes. Images were captured and exported and JPEG files. Spent culture media was transfered to black-well plates for the LDH assay, and remaining media was sorted at -80 C for later use. Cells were treated with RLT buffer and frozen until shipped for gene expression analysis. Total RNA was isolated from the cell suspension in 75 uL of Buffer RLT (Qiagen, Germantown, MD 20874) by Quintiles/Expression Analysis (Durham, NC) using a custom isolation procedure. Total RNA from each plate well was transferred to a preamplification plate. Fluidigm's 96.96 Dynamic ArrayTM (Fluidigm, Amsterdam, the Netherlands) technology was used for gene expression analyses by quantitative reverse transcription polymerase chain reaction (qRT-PCR, performed by Quintiles/Expression Analysis, Durham, NC)89. Standard TaqManTM Assays (Applied Biosystems/ThermoFisher Scientific, Foster City, CA) were used to assess the expression of 93 genes selected based on their selectivity and sensitivity to important hepatic receptors known to be modulated by environmental chemicals; importance in human hepatocyte functionality; and hepatotoxicity. […]
Compound,AC50,outcome
CC(C)C(=O)Nc1ccc([N+](=O)[O-])c(C(F)(F)F)c1,14.9 µM (active),
CC(=O)c1ccccc1,,inactive
NC(=O)N1c2ccccc2C=Cc2ccccc21,,inactive
O=S1(=O)CCCO1,,inactive
CCCCCOC(C)=O,,inactive
NC(=O)NN=Cc1ccc([N+](=O)[O-])o1,0.377 µM (active),
CCCCCCCCCCCCCCCCOS(=O)(=O)O,,inactive
OC[C@H]1O[C@@H]2O[C@H]3[C@H](O)[C@@H](O)[C@@H](O[C@H]4[C@H](O)[C@@H](O)[C@@H](O[C@H]5[C@H](O)[C@@H](O)[C@@H](O[C@H]6[C@H](O)[C@@H](O)[C@@H](O[C@H]7[C@H](O)[C@@H](O)[C@@H](O[C@H]1[C@H](O)[C@H]2O)O[C@@H]7CO)O[C@@H]6CO)O[C@@H]5CO)O[C@@H]4CO)O[C@@H]3CO,,inactive
OC[C@H]1O[C@@](CO)(O[C@H]2O[C@H](CO)[C@@H](O)[C@H](O)[C@H]2O)[C@@H](O)[C@@H]1O,,inactive
COS(C)(=O)=O,,inactive
C=CN1CCCC1=O,,inactive
CCCCCCCCN(C)C,,inactive
c1ccc2cc3ccccc3cc2c1,18.7 µM (active),
COCc1nnc(-c2ccc[n+]([O-])c2)n1-c1c(Cl)c(Cl)cc2[nH]c(=O)c(=O)[nH]c12,,inactive
OCCOCCOCCO,,inactive
O=C(NO)C1(NS(=O)(=O)c2ccc(Oc3ccc(F)cc3)cc2)CCOCC1,,inactive
Cc1nc(-c2ccccn2)ncc1C(=O)Nn1cc(C)c2cc(F)ccc21,,inactive
COc1cc(C(C)C)c2c(c1)S(=O)(=O)N(COc1cc(=O)n3cccc(OCCN4CCCCC4)c3n1)C2=O,20.2 µM (active),
C=CCc1cc(S(=O)(=O)c2ccc(O)c(CC=C)c2)ccc1O,8.77 µM (active),
NC(=O)N(O)[C@@H]1COc2cc(OCc3ccccc3)ccc21,50 µM (active),

Compound,AC50,outcome
O=S(=O)(O)c1ccc(N=Nc2c(O)ccc3cc(S(=O)(=O)O)ccc23)cc1,50 µM (active),
CCCCOC(=O)c1ccccc1,,inactive
C[C@@H](Oc1ccc(CNC(=O)c2cccnc2Oc2ccc3c(c2)OCO3)c(F)c1)C(=O)O,,inactive
Cc1ncc([C@@H](CCCCCCc2ccc3c(n2)NCCC3)CC(=O)O)cn1,,inactive
CCOc1ccc2[nH]cc(C(=O)NCc3ccccc3)c(=O)c2n1,32 µM (active),
CCn1nc(C)c2c1C(=O)NCC(c1ccc(O)cc1)=N2,34.1 µM (active),
O=C(O)c1ccc2c(c1)nc(C(=O)NC1CCN(C3CC3)CC1)n2Cc1cc(-c2ccc(Cl)s2)on1,,inactive
CNC(C)=O,,inactive
CCc1ccc(O)c(C(C)(C)C)c1,,inactive
CCCCN1C(=O)[C@@H]([C@H](O)C2CCCCC2)NC(=O)C12CCN(Cc1ccc(Oc3ccc(C(=O)O)cc3)cc1)CC2,2.06 µM (active),
CCCCCCCCCC,50 µM (active),
O=c1[nH]cnc2c1ncn2[C@H]1CC[C@@H](CO)O1,,inactive
O=C(O)c1cccc(C[C@@H]2COc3ccc(OCc4nc5cc(F)ccc5s4)cc3[C@@H]2O)c1,,inactive
CCCOc1ccc(S(=O)(=O)N2CCN(CC)CC2)cc1-c1nc2c(CC)n(Cc3ccccn3)nc2c(=O)[nH]1,79.4 µM (active),
CCCCCCCC/C=C\CCCCCCCC(=O)OC[C@@H](O)[C@H]1OC[C@H](O)[C@H]1O,,inactive
NNC(=O)c1ccncc1,,inactive
CCCCC(CC)C(=O)OCCOCCOCCOC(=O)C(CC)CCCC (stereo not given),,inactive
NC(N)=O,,inactive
OCC(CO)(CO)CO,,inactive
CC(C)CCCCCCOC(=O)C1CCCCC1C(=O)OCCCCCCC(C)C (stereo not given),50 µM (active),
